KB-3-1 cytotox: KB-3-1 parental cell cytotoxicity | AID 1347075 | Potency, µM (doses to about 46.1 µM), hits mostly cytotoxic | KB-3-1 viability, CellTiter-Glo ATP luminescence, 72 h | hit rate 1.4% among 400,000; further: nearly all actives have a fitted effect of over 60% in size
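Cytotoxicity measured as CellTiter-Glo luminescence after 72 h at 37 C. Compound titrations were pinned onto drug-naive KB-3-1 parental adenocarcinoma cells grown in DMEM with 10% FBS, and normalized data fitted to concentration-response curves.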
HT1080-NT tox: kills 2HG-producing HT-1080-NT fibrosarcoma cells; hit rate 1.6% among 360,000; HT-1080-NT fibrosarcoma viability, CellTiter-Glo ATP luminescence, 48 h; AID 686970; Potency, µM (series often up to 46.1 µM), most hits filed as cytotoxic;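 further: NT is the 2HG producing partner of a matched IDH1 knockdown line; nearly all actives have a fitted effect of over 55% in size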
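HT-1080-NT fibrosarcoma cells (2HG-overproducing), 750 cells/well in RPMI with 5% FBS, dosed after 2 h and incubated 48 h at 37C. CellTiter-Glo luminescence normalized to DMSO and no-cell wells; concentration-response curves fitted and classed.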
TDP1 cell noCPT: qHTS for Inhibitors of human tyrosyl-DNA phosphodiesterase 1 (TDP1): qHTS in cells in absence of CPT; DT40 Tdp1-/- hTDP1 cells, no CPT, ATP luminescence, 48 h; Potency, µM (highest dose often 46.2 µM), most hits filed as inhibitors; hit rate 15% among 420,000; further: nearly all actives have a fitted effect of over 55% in size
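Chicken DT40 Tdp1-/- cells complemented with human TDP1, screened without camptothecin (DMSO vehicle only), 400 cells/well. Compounds pin-transferred, cells incubated at 37 °C for at least 48 hr. Growth read as ATP-dependent luminescence (CellTiter-Glo, 30 min at RT).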
HT1080 IDH1KD tx: HT-1080 IDH1 knockdown cell toxicity (counter line); HT-1080 IDH1 knockdown viability, ATP luminescence, 48 h; Potency, µM (highest dose often 46.1 µM), hits mostly cytotoxic; hit rate 2% among 360,000; AID 686971
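Cytotoxicity counter-line: IDH1KD HT-1080, 48 h, CellTiter-Glo. Curves classed by r2, magnitude and activity.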
DT40 TDP1 CPT: DT40-hTDP1 cell growth loss with CPT. chicken DT40 Tdp1-/-;hTDP1 cells + 20 nM CPT, ATP luminescence, 48 h. Potency, µM (series often up to 46.2 µM), usual class: inhibitors. hit rate 12% among 420,000; further: nearly all actives have a fitted effect of over 55% in size
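Chicken DT40 Tdp1-/- cells complemented with human TDP1, 400 cells/well, exposed to compounds plus 20 nM camptothecin for at least 48 h at 37 C; viability read as ATP content by CellTiter-Glo luminescence.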
KB-V1 MDR tox: KB-V1 MDR subline cytotoxicity | Potency, µM (titrated, usually from 46.1 µM), most hits filed as cytotoxic | hit rate 3.4% among 400,000 | AID 1347076 | KB-V1 MDR cells viability, CellTiter-Glo, 72 h; further: nearly all actives have a fitted effect of over 60% in size
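Drug-selected KB-V1 cells, grown in DMEM lacking phenol red with 10% FBS, receive compound titrations; after three days at 37 degrees C, surviving cell ATP is quantified by CellTiter-Glo luminescence and responses normalized and curve-fitted.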
Each line names hits and unclear results; the compound was inactive in the other large screens. The list is not random: actives were taken first. Their share in the collection is about 19%. The call rests on the fitted dose curve; in most records, active means well fitted curve in the direction sought with a large enough effect; inconclusive means small, poorly fitted or top-dose-only effect, or another doubt; inactive means no such curve, though single readings can be large; an effect the other way counts as inactive or inconclusive.

CCOc1cc(CNn2cnnc2SCC(=O)NC(C)(C)C)ccc1OCC(=O)NC(C)(C)C	TDP1 cell noCPT 18µM
COc1ccc(N(CC(=O)Nc2cc(C)ccc2C)S(=O)(=O)c2c(C)noc2C)cc1	KB-3-1 cytotox inconclusive, DT40 TDP1 CPT inconclusive, KB-V1 MDR tox inconclusive
O=c1[nH]c2c(=O)[nH]cnc2nc1-c1ccccc1	none
Cc1ccc(NC(=O)CN2CCN(c3ccccn3)CC2)cc1S(=O)(=O)N(C)C	DT40 TDP1 CPT inconclusive, KB-V1 MDR tox inconclusive
COCCC(=O)N1CCC(Oc2ccc(C(=O)N3CCCCC3COC)cc2)CC1 (stereo not given)	none
CCc1ccc(-n2nc(C)c3c(C(=O)Nc4cc(C)ccc4C)cc(C)nc32)cc1	TDP1 cell noCPT inconclusive, DT40 TDP1 CPT inconclusive (no result: HT1080-NT tox, HT1080 IDH1KD tx)
Cc1ccc(SCCOCCN2CCc3ccccc3C2)cc1	TDP1 cell noCPT 16.4µM, DT40 TDP1 CPT inconclusive
Cc1cccc(C(=O)Nc2ccccc2OCc2cc(=O)n3ccccc3n2)c1	none (no result: KB-3-1 cytotox, HT1080-NT tox, HT1080 IDH1KD tx, KB-V1 MDR tox)
CCOC(=O)CC(NC(=O)Cc1cccs1)c1ccccc1Cl (stereo not given)	none
COc1ccc(-n2c(O)c(/C=N/NS(=O)(=O)c3cccc([N+](=O)[O-])c3)c3ccccc3c2=O)cc1OC	TDP1 cell noCPT 18.4µM, DT40 TDP1 CPT 23.1µM
CC1CCC2C(=O)N(c3ccc(Cc4ccncc4)cc3)C(=O)C2C1 (stereo not given)	KB-3-1 cytotox 4.6µM, HT1080-NT tox inconclusive, TDP1 cell noCPT 10µM, HT1080 IDH1KD tx inconclusive, DT40 TDP1 CPT 5.8µM, KB-V1 MDR tox 10µM
COc1cccc(NC(=O)C2CC2(c2cccc(OC)c2)c2cccc(OC)c2)c1 (stereo not given)	TDP1 cell noCPT inconclusive, DT40 TDP1 CPT inconclusive
Cc1ccc(O)c(N)c1	HT1080-NT tox inconclusive, TDP1 cell noCPT 23µM, DT40 TDP1 CPT inconclusive
CCC(CO)Oc1cc(NC(=O)c2ccc(C)cc2)c2ncn(C(C)C)c2c1 (stereo not given)	TDP1 cell noCPT inconclusive, DT40 TDP1 CPT 23.1µM
COCCN(C(=O)COC(=O)CSc1ccc2ccccc2c1)c1c(N)n(Cc2ccccc2)c(=O)[nH]c1=O	none
Cc1ccccc1NC(=O)c1ccc2nc(N3CCOCC3)sc2c1	TDP1 cell noCPT 15µM, DT40 TDP1 CPT 18µM
Oc1ccc(CNc2ccc(F)cc2)c2cccnc12	KB-3-1 cytotox inconclusive, HT1080-NT tox 18µM, TDP1 cell noCPT 1.6µM, HT1080 IDH1KD tx 18µM, DT40 TDP1 CPT 2.9µM
Cn1c(CSCc2ccc(Cl)cc2)n[nH]c1=S	none
O=C(c1ccc2c(=O)n3c(nc2c1)CCCCC3)N1CCN(C(c2ccccc2)c2ccccc2)CC1	KB-3-1 cytotox inconclusive, HT1080-NT tox 17.8µM, TDP1 cell noCPT inconclusive, HT1080 IDH1KD tx 10µM, DT40 TDP1 CPT inconclusive, KB-V1 MDR tox inconclusive
O=C(NC1(C(=O)NC2CCCCC2)CCCCC1)c1ccccn1	none
Cc1ccc(C(=O)Nc2cccc(C(F)(F)F)c2)cc1NC(=O)c1nccn1C	KB-V1 MDR tox inconclusive
CC1Cc2nc(SCC(=O)N3CCCc4ccccc43)n(C)c(=O)c2S1 (stereo not given)	TDP1 cell noCPT 13µM, DT40 TDP1 CPT inconclusive
O=C(N[C@@H](Cc1ccccc1)C(=O)CCl)OCc1ccccc1	KB-3-1 cytotox inconclusive, HT1080-NT tox 6.5µM, TDP1 cell noCPT 2.3µM, HT1080 IDH1KD tx 21µM, DT40 TDP1 CPT 2.3µM, KB-V1 MDR tox 23µM
CCCC(C(=O)Nc1ccc(S(=O)(=O)N2CCCC2)cc1)c1ccccc1 (stereo not given)	TDP1 cell noCPT inconclusive, DT40 TDP1 CPT 20.6µM, KB-V1 MDR tox inconclusive
C[C@@H]1CN([C@@H](C)CO)S(=O)(=O)c2ccc(Br)cc2O[C@H]1CN(C)C(=O)C1CCCCC1	TDP1 cell noCPT 16µM, DT40 TDP1 CPT 26µM

Source: PubChem
